Compound activity: PubChem BioAssay, National Center for Advancing Translational Sciences (NCATS)
TDP1 cell CPT – growth inhibition of DT40 Tdp1-/-;hTDP1 cells with camptothecin (screen for TDP1 inhibitors). chicken DT40 Tdp1-/-;hTDP1 cells + 20 nM CPT, ATP luminescence, 48 h. Potency, µM (series often up to 46.2 µM), hits mostly inhibitors. hit rate 12% among 420,000; further: nearly all actives have a fitted effect of over 55% in size
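Chicken DT40 Tdp1-/- cells complemented with human TDP1, 400 cells/well, exposed to compounds plus 20 nM camptothecin for at least 48 h at 37 C; viability read as ATP content by CellTiter-Glo luminescence.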
HT1080 IDH1KD tx – HT-1080 IDH1 knockdown cell toxicity (counter line). HT-1080 IDH1 knockdown viability, ATP luminescence, 48 h. Potency, µM (series often up to 46.1 µM), most hits filed as cytotoxic. hit rate 2% among 360,000. AID 686971
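% activity derives from luminescence (CellTiter-Glo), normalised to DMSO and no-cell wells. HT-1080-IDH1KD cells, 750/well, had 48 h compound exposure at 37 °C.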
HT1080NT lethal – kills 2HG-producing HT-1080-NT fibrosarcoma cells; HT-1080-NT fibrosarcoma viability, CellTiter-Glo ATP luminescence, 48 h; Potency, µM (titrated, usually from 46.1 µM), actives largely listed as cytotoxic; hit rate 1.6% among 360,000; AID 686970;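 further: NT is the 2HG producing partner of a matched IDH1 knockdown line; nearly all actives have a fitted effect of over 55% in size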
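HT-1080-NT; 750 cells/well; 5% FBS RPMI; 48 h compound, 37 degrees C; CellTiter-Glo luminescence; curve fitting and curve-class assignment.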
TDP1 cell noCPT – qHTS for Inhibitors of human tyrosyl-DNA phosphodiesterase 1 (TDP1): qHTS in cells in absence of CPT | DT40 Tdp1-/- hTDP1 cells, no CPT, ATP luminescence, 48 h | Potency, µM (top dose mostly 46.2 µM), usual class: inhibitors | hit rate 15% among 420,000; further: nearly all actives have a fitted effect of over 55% in size
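Growth kinetics read by CellTiter-Glo luminescence after ≥48 hr at 37 °C. Cells: DT40 Tdp1-/- stably carrying human TDP1, 400 per well, compound exposure in the absence of CPT (DMSO vehicle).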
IL-1B inflam inh – inhibitors of inflammasome signaling (IL-1 beta secretion) | AID 743279 | THP-1 LPS/ATP IL-1B secretion, AlphaLISA, 16 h; stronger effect = lower value | activity change, % at 57.5 µM | hit rate 4.7% among 360,000; in the data active means activity change below about -50%; inconclusive means mostly about -30% to -49%
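THP-1 cells pretreated 1 hr with compounds (up to 57.5 uM final), then stimulated with LPS (250 ng/mL final) plus ATP (1.25 mM final); secreted IL-1B measured by AlphaLISA after 16 hr, decreased signal indicating inhibition.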
A number is an active result; - = inactive; ? = inconclusive; . = no result shown; [ ] = remark or other dose. A selection: hits, their analogues and other compounds. The true share with any hit is near 19%. Unless noted, the call rests on the fitted dose curve; in most records, active means well fitted curve in the direction sought with a large enough effect; inconclusive means small, poorly fitted or top-dose-only effect, or another doubt; inactive means no such curve, though single readings can be large; an effect the other way counts as inactive or inconclusive.

SMILES	TDP1 cell CPT	HT1080 IDH1KD tx	HT1080NT lethal	TDP1 cell noCPT	IL-1B inflam inh
COc1cccc(/C=C2/SC(=S)N(CCCC(=O)Nc3ccc(O)cc3)C2=O)c1	?	?	?	?	-84.8
CCCCN(C(=O)C1CC(=O)N(c2ccc(CC)cc2)C1)c1c(N)n(CCC)c(=O)[nH]c1=O (stereo unspecified)	-	-	-	-	-
Cc1ccc(CNC(=O)Cn2cc(C(F)(F)F)ccc2=O)cc1	-	-	-	-	-
COc1ccc(C(=O)NC(C)c2ccncc2)cc1S(=O)(=O)N(C)Cc1ccccc1 (stereo unspecified)	-	-	-	-	-
COc1ccc(N2C(=O)/C(=C\c3ccco3)N=C2SCC(=O)NC(C)C)cc1Cl	-	-	-	-	-
O=S1(=O)CCOC[C@H](Cc2ccccc2)N1Cc1cccc(F)c1	-	-	-	?	-
CSCCC(NC(=O)OC(C)(C)C)C(=O)NC(C(=O)NC(CC(C)C)C(N)=O)C(C)C (stereo unspecified)	-	-	-	-	-
Fc1ccccc1Cn1nnc2c(NCCc3ccccn3)ncnc21	-	-	-	-	-
CCC(C)Cn1c(C)nc2ccccc21 (stereo unspecified)	?	-	-	10.3µM	-
N#CC1c2ccccc2C=CN1C(=O)N(c1ccccc1)c1ccccc1 (stereo unspecified)	?	?	?	?	-97
O=C(N/N=C/c1ccco1)c1cccc(N2CCCC2=O)c1	-	-	-	-	-
Cc1c(C)n(Cc2ccc(F)cc2)c2ccc(C(=O)NCCCN3CCOCC3)cc12	?	?	-	16µM	-
Cc1oc2c(c1C(=O)Nc1ccccc1Br)C1=NCCN1C=N2	18µM	.	.	21µM	.
NC(=O)CSc1ncc2c(n1)-c1ccccc1N(Cc1ccccc1)S2(=O)=O	-	.	.	-	.
COc1ccc(-c2cn(-c3ccc(C)cc3)c(S(=O)(=O)CC(=O)Nc3ccc(F)cc3)n2)cc1	16µM	.	.	21µM	.
CCn1cc(CNC(=O)c2cc(COc3ccc(F)cc3F)on2)cn1	?	-	-	23µM	-
O=C(Nc1ccc(NC(=O)C2CCCCC2)nc1)c1cccc(F)c1	?	-	-	?	-
FC(F)Sc1ccc(NC(=S)NC2CCCCC2)cc1	?	?	?	-	?
COc1cc2c(cc1OC)CN(c1ccc(-c3ccccc3OC)nn1)CC2	?	-	-	23.1µM	.
CN1OC[C@@H]2CN(Cc3ccc(Cl)cc3)[C@H](c3cccc(Br)c3)C[C@@H]21	?	-	-	16.4µM	-
O=C(c1ccc(S(=O)(=O)Cc2cc(F)ccc2F)c([N+](=O)[O-])c1)N1CCCC1	3.3µM	21µM	?	2.9µM	-108
CCOc1ccc(N(CC(=O)Nc2cc(Cl)ccc2C)S(C)(=O)=O)cc1	?	?	?	23.1µM	-
COC(=O)c1ccc(NC(=O)c2cc3cc4ccc(OC)c(Cl)c4nc3s2)cc1	-	.	.	-	.
CC(=O)c1c(C)[nH]c(C(=O)Nc2nc(-c3ccc(Cl)cc3)cs2)c1C	21µM	-	-	?	-
CCOc1ccc(C2CC(c3cccc(Cl)c3)n3nc(N)nc3N2)cc1 (stereo unspecified)	7.3µM	-	-	16µM	-
SMILES	TDP1 cell CPT	HT1080 IDH1KD tx	HT1080NT lethal	TDP1 cell noCPT	IL-1B inflam inh
O=C(NCCCN1CCOCC1)c1cccc(S(=O)(=O)N2CCc3ccccc32)c1	?	-	-	23µM	-
CCc1ccc(C(=O)c2cn(CC(=O)Nc3ccc(OC)cc3)c3cc4c(cc3c2=O)OCO4)cc1	-	.	.	-	.
O=C(O)c1ccc(N/N=C/c2ccc(-c3ccccc3Cl)o2)cc1	-	23.1µM	?	-	-
CCCCN1C(=O)/C(=C2\SC(N3CCCCC3)=NC2=O)c2ccccc21	23µM	-	-	?	-
O=C(COC(=O)Cc1ccc(S(=O)(=O)N2CCOCC2)s1)Nc1ccc(OC(F)F)cc1	-	-	-	-	-
O=C(CN1C(=O)/C(=C\c2cccc(Cl)c2)Sc2ccccc21)NCCCN1CCOCC1	23.1µM	-	-	23.1µM	-
N#Cc1c(NCc2ccccc2)ccnc1NCc1cccnc1	23µM	-	-	8.2µM	?
CCOCCCN1C(=O)CN(C2CCCCCC2)C(=O)C1c1ccc(OCC)c(OC)c1 (stereo unspecified)	-	.	.	-	.
Cc1cc(C)c2oc(C(=O)Nc3ccc(S(=O)(=O)N4CCC(C)CC4)cc3)cc(=O)c2c1	10.3µM	-	-	7.31µM	-
Cc1ccnc2nc(C(=O)N3CCN(S(=O)(=O)c4ccccc4)CC3)nn12	-	-	-	-	-
CC(C)c1ccc(CN2CCC2(C)C(=O)Nc2cnc3ccccc3c2)cc1 (stereo unspecified)	18µM	?	?	26µM	-
Cc1cc(C)c(S(=O)(=O)NCC(=O)NCc2cc(=O)n(C)c(=O)n2C)c(C)c1	-	-	-	-	-
COc1ccccc1CC(=O)Nc1ccc(S(=O)(=O)N2CC(C)CC(C)C2)cc1 (stereo unspecified)	-	-	-	-	-
CC1(C(=O)Nc2cnc3ccccc3c2)CCN1Cc1cc2ccccc2o1 (stereo unspecified)	13µM	?	-	15µM	-
CCOC(=O)CCCNC(=O)CSc1nnc(-c2ccccc2)c(-c2ccccc2)n1	?	-	-	?	-
O=C(CSc1nncn1-c1cccnc1)Nc1cccc(C(F)(F)F)c1	-	-	-	?	-
Cc1cc(C)nc(N/C=C(\C#N)C(=O)c2cccc(CSc3ccccc3)c2)n1	?	.	.	-	.
CCOC(=O)[C@@H]1[C@H]2COc3ccccc3[C@@H]2N2C(=O)N(c3ccc(F)cc3)C(=O)[C@@]12C	-	-	-	-	-
CC(=O)NC1=NN(C(C)=O)C(C)(c2cccs2)S1 (stereo unspecified)	?	4.6µM	2.9µM	?	-
Cc1cc([N+](=O)[O-])ccc1NC(=O)c1cccc(NC(=O)C(C)C)c1	?	-	-	23µM	-
COc1ccc(C)cc1NC(=O)c1cc(S(=O)(=O)N2CCC3(CC2)OCCO3)ccc1F	-	-	-	-	-
Cc1c(C(=O)O)oc2c1-c1nn(Cc3ccccc3Cl)cc1CC2	-	.	.	?	.
COc1ccc2cc3cc(C(=O)NCCCN4CCC(C)CC4)oc3nc2c1	?	-	-	2.6µM	-83
C/C(=N\NC(=O)c1ccncc1)c1cccc(NC(=O)c2ccc(C(C)(C)C)cc2)c1	16µM	?	?	16µM	?
COCC1CCCN(C(=O)c2ccc3nc(Cc4cccc(Cl)c4)oc3c2)C1 (stereo unspecified)	25.9µM	-	-	14.6µM	-
CCOc1ccccc1NC(=O)CCS(=O)(=O)c1ccc2c(c1)CC(C)N2C(C)=O (stereo unspecified)	-	-	-	-	-
